A selection: hits, their analogues and other compounds. The true share with any hit is near 11%.
JMJD2E inh = blocks human JMJD2E demethylase activity. JMJD2E catalytic domain, FDH-coupled NADH fluorescence (FDH is formaldehyde dehydrogenase). Potency, µM (highest dose often 57.1 µM), inactives show top-dose activity change, negative = inhibition, usual class: inhibitors. AID 2147. 1.6% of 230,000 active;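 further: potency means the concentration at half of the fitted maximal effect; 0% = wells with enzyme and -100% = buffer wells without enzyme; nearly all actives have a fitted effect of over 50% in size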
Target sequence (B2RXH2 1-337 limits assumed): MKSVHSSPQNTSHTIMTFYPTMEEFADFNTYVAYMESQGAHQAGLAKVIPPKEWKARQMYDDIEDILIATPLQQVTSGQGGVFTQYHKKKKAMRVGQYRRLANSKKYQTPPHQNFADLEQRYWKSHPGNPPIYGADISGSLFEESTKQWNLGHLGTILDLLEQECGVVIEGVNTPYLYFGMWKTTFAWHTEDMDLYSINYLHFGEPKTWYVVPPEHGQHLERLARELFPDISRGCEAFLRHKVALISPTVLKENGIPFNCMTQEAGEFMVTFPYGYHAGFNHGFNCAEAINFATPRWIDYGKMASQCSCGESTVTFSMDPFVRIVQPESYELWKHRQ
PNC assembly inh = perinucleolar compartment assembly inhibition | PC3M PTB-GFP, PNC prevalence imaging, 16 h; hits give low values | activity change (PNC), negative = inhibition, % at 10 µM | 3.1% of 140,000 active;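 active means readout at or below -70, meaning at least 70% loss of cells showing the perinucleolar compartment, a nuclear body marking cancer cells; inconclusive means readout between -30 and a set limit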;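 further: plate controls were DMSO wells for no effect and camptothecin positive control wells for full effect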
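PC3M cells stably expressing PTB-GFP, 750–1000 cells/well, treated 16 h at 37 °C with compound (23 nl of library stock), in duplicate. After paraformaldehyde fixation and Hoechst stain, imaged at 20x; PNC prevalence scored by image analysis.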
HPGD block = inhibitors of human 15-hydroxyprostaglandin dehydrogenase (HPGD); P15428; purified HPGD, NADH fluorescence kinetic, PGE2 substrate; Potency, µM, for inactives: at the highest dose activity change, negative = inhibition, usual class: inhibitors; 4.3% of 150,000 active; AID 894; further: potency means the concentration at half of the fitted maximal effect
Target sequence (P15428 whole entry, looked up): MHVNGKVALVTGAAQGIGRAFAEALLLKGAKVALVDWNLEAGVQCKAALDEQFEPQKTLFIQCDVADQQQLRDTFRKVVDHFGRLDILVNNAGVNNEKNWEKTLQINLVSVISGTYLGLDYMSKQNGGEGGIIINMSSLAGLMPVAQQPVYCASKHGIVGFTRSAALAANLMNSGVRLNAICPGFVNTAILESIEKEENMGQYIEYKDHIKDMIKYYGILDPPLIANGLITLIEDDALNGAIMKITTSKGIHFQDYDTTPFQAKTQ
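NADH formation kinetics: reaction with 30 uM PGE2 and 1 mM NAD+ (final), 20 nM enzyme, Tris-HCl pH 8 with Tween 20, after 15 min compound preincubation at room temperature. Fluorescence change, last versus first of five reads.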
ALDH1A1 block = blocks purified human ALDH1A1 activity; Purified ALDH1A1, NADH fluorescence, propionaldehyde substrate; Potency, µM (doses to about 75.3 µM), for the others: top-dose activity, negative = inhibition, hits mostly inhibitors; 7.3% of 220,000 active; AID 1030;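 further: potency means the concentration at half of the fitted maximal effect; plate controls were no enzyme wells and a reference inhibitor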
Active calls of the source: *; ? = inconclusive; / = no result given; [ ] = dose if it differs, or a comment. Unless noted, the call rests on the fitted dose curve; in most records, active means well fitted inhibition curve with a large enough effect (not every such curve was filed as active); inconclusive means small, poorly fitted or top-dose-only effect, or another doubt; inactive means no such curve, though single readings can be large or run the other way. Unless noted, on the % scale 0 is the no-effect control and ±100 the full control effect.

SMILES	JMJD2E inh	PNC assembly inh	HPGD block	ALDH1A1 block
COC(=O)CNC(=O)c1cc(-c2ccncc2)nc2c(C)c(Cl)ccc12	-0.9%	/	/	12.6µM*
C=C(C)COc1ccc(-c2ncncc2Oc2ccc(OC)cc2)c(O)c1	3.6%	14.7	17.8µM*	20µM*
COc1ccc(/C(O)=C2/C(=O)C(=O)N(CCN3CCOCC3)C2c2cccnc2)cc1OC (stereo not given)	?	212.5	-20.3%	25.1µM*
O=C(Nc1ccc(N2CCCCC2)cc1)c1ccc2ccccc2n1	-2.7%	/	/	-4.4%
COc1ccc(N2CCN(C(=O)CSc3ccccc3)CC2)cc1	1.5%	17.1	-8.4%	?
Cc1cccc(C)c1NC(=O)c1c(C)nn(-c2ccccc2)c1Cl	3.6%	?	-6.4%	-4.7%
Cn1c(CCNC(=O)c2ccco2)nc2cc(NC(=O)C3CCCCC3)ccc21	-2.8%	-113.8*	4.1%	-9.1%
CC1=NN(c2ccc(N)cc2)C(=O)C1	?	33.8	-2.2%	?
CCN(CC)c1ccc(/C=N\NC(N)=O)cc1	?	-21.6	?	?
CCN1C(=O)c2ccc(C(=O)NCc3ccccc3)cc2C1=O	12.4%	-2.1	-18.5%	4.47µM*
O=C(Cc1cccs1)NCc1ccc(F)cc1	1.8%	8.6	25.1µM*	8.0%
O=C(CNC(=O)c1ccccc1)OCC(=O)N1c2ccccc2Sc2ccccc21	6.0%	10.7	-18.9%	-3.4%
O=c1oc2ccccc2nc1/C=C(O)/C=C\c1ccccc1	20µM*	-28.8	-15.3%	12.6µM*
CCC(=O)N/C(=N\OCc1ccc(F)cc1)c1nonc1NC(=O)CC	0.5%	-29.9	-0.9%	3.7%
COc1cccc(CSc2nc3ccncc3[nH]2)c1	11.2%	/	/	/
Cc1ccc(Cn2c(SCC(=O)NCC3CCCO3)nc3ccsc3c2=O)cc1 (stereo not given)	7.9%	/	/	20µM*
O=C(O)c1ccc(COc2ccccc2C=C2C(=O)c3ccccc3C2=O)cc1	?	-20.4	10µM*	?
O=C(Nc1ccccc1C(=O)NCc1ccco1)Nc1cccc2ccccc12	?	/	/	-6.8%
O=C(C[n+]1ccc(C(=O)N/N=C/c2ccc(Br)cc2)cc1)c1ccccc1	-18.3%	11.0	-18.6%	1.5%
CCCCn1c(=O)[nH]c(=O)c2c1nc(-c1cc3c(cc1Br)OCO3)n2C	12.9%	/	/	10.6%
CCC(c1nnnn1Cc1ccco1)N(CCc1ccccc1)Cc1cc2cc(C)ccc2[nH]c1=O (stereo not given)	?	-24.9	/	25.1µM*
Cc1ccc(N(C(=O)c2cnccn2)C(C(=O)NC2CCCCC2)c2ccc(O)cc2)cc1 (stereo not given)	-6.9%	/	/	-2.3%
Clc1cccc(Cl)c1CNc1ccc(N2CCCC2)cc1	12.6µM*	/	/	15.8µM*
Cc1ccc(OCCCCn2ccnc2)c(Cl)c1	2.2%	?	-21.1%	7.6%
COc1cc(C/C=C\c2ccccc2)c(OC)cc1O	?	/	-20.5%	25.1µM*
SMILES	JMJD2E inh	PNC assembly inh	HPGD block	ALDH1A1 block
Cn1c(=O)c2c(nc(SCC(=O)O)n2Cc2cc3c(cc2Cl)OCO3)n(C)c1=O	?	58.2	25.1µM*	35.5µM*
CCCCOC(=O)Nc1ccc(N(C)C)cc1	?	?	31.6µM*	?
COc1ccccc1C(=O)Nc1ccccc1N1CCN(S(C)(=O)=O)CC1	-2.4%	-90.9*	?	?
CC(C)(C)C1CCC(=NNS(=O)(=O)c2ccc(Br)cc2)CC1 (stereo not given)	1.7%	-19.8	-5.5%	1.41µM*
Cc1ccc(-c2cc(C(=O)N/N=C/c3c(C)nn(-c4ccccc4)c3C)[nH]n2)cc1	-13.2%	-91.9*	?	1.8%
O=C(c1cc2ccccc2o1)c1nc2c(n1O)CCCCC2	-7.0%	?	14.1µM*	-0.7%
Cn1c(=O)c2c(nc(CN3CCC(C(N)=O)CC3)n2CCc2ccccc2)n(C)c1=O	?	25.5	-4.7%	4.47µM*
Cc1cc(C)n2c(SCC(=O)NC3CCCCC3)nnc2n1	-4.8%	/	/	8.1%
CCn1c(=O)c2c(n3c(=S)[nH]nc13)-c1ccccc1CC21CCCCC1	-2.1%	/	/	22.4µM*
CC(=O)c1csc(CS(=O)(=O)c2ccccn2)n1	4.7%	/	/	/
CCOc1ccc(N2C(=O)CN(C)C2=S)cc1	8.1%	27.8	-11.3%	4.5%
O=C1CSC(c2cccs2)N1c1ccccc1 (stereo not given)	-3.5%	9.0	-7.4%	-1.3%
O=C1OC(c2ccccc2)=C/C1=C/c1cccs1	?	-18.4	-5.4%	-4.5%
CC(C)CCn1cnc2c(cnn2-c2ccc(F)cc2)c1=O	-22.2%	0.2	11.2µM*	?
O=C(Cc1cccs1)NCc1ccc2c(c1)OCO2	5.5%	?	15.8µM*	8.6%
O=C(NC1CCCCC1)C(c1ccncc1)N(Cc1ccccc1)C(=O)c1ccc(-c2ccccc2)[nH]1 (stereo not given)	?	99.8	-16.7%	22.4µM*
CC(C)[C@](N)(C(=O)O)c1ccccc1	/	/	-4.5%	-13.5%[13.5 µM]
C[C@@H](c1ccccc1)N1C(=O)[C@H]2[C@H]3[C@H](O)[C@H](O)C/C(=N/NC(=O)OCc4ccccc4)[C@H]3CC[C@@H]2C1=O	/	/	/	2.4%[13.5 µM]
O=C(Nc1cccc(Cl)c1)c1cccc(Oc2ccc([N+](=O)[O-])cc2Cl)c1	0.5%	-3.6	-4.4%	10µM*
O=C(N/N=C/c1ccsc1)c1cc(-c2cccs2)nc2ccccc12	8.0%	?	?	114.1%
CCCC(C)c1nnc(NC(=O)C2CCCO2)s1 (stereo not given)	-4.3%	-8.3	11.2µM*	3.55µM*
O=P(CO)(Cc1ccccc1)Cc1ccccc1	-2.7%	?	15.8µM*	7.5%
COc1ccc(CNC(=O)c2ccc3c(c2)NC(=O)C(C)S3)cc1 (stereo not given)	-0.9%	/	/	10µM*
CC(C)CN1C(=O)c2ccccc2C1(O)Cc1ccccc1 (stereo not given)	0.9%	-16.2	-16.4%	?
CCCCCn1c(CN(C)Cc2ccccc2)nc2c1c(=O)n(C)c(=O)n2C	-1.4%	?	-7.7%	10µM*
OC1CC(c2ccco2)NC2(CCCCC2)C1 (stereo not given)	22.4µM*	-12.9	-10.8%	?

Screens as filed in PubChem.
